Screens from PubChem BioAssay.
TDP1 cell noCPT: qHTS for Inhibitors of human tyrosyl-DNA phosphodiesterase 1 (TDP1): qHTS in cells in absence of CPT; DT40 Tdp1-/- hTDP1 cells, no CPT, ATP luminescence, 48 h; Potency, µM (titrated, usually from 46.2 µM), for the others: top-dose activity change, negative = growth inhibition, most hits filed as inhibitors; hit rate 15% among 420,000; AID 686978, 2013; also: potency is read from the fitted curve at half-maximal effect; nearly all actives have a fitted effect of over 55% in size
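Compound effects on proliferation are scored in DT40 Tdp1-/-;hTDP1 cells in the absence of CPT. ATP levels (CellTiter-Glo luminescence) are recorded after a ≥48 hr, 37 °C incubation.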
DT40 TDP1 CPT: DT40-hTDP1 cell growth loss with CPT; chicken DT40 Tdp1-/-;hTDP1 cells + 20 nM CPT, ATP luminescence, 48 h; Potency, µM (top dose mostly 46.2 µM), for inactives: at the top dose activity change, negative = growth inhibition, most hits filed as inhibitors; hit rate 12% among 420,000; AID 686979; also: potency is read from the fitted curve at half-maximal effect; nearly all actives have a fitted effect of over 55% in size
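Chicken DT40 Tdp1-/- cells complemented with human TDP1, 400 cells/well, exposed to compounds plus 20 nM camptothecin for at least 48 h at 37 C; viability read as ATP content by CellTiter-Glo luminescence.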
IL-1B inflam inh: blocks inflammasome-driven IL-1 beta release; activity change, % at 57.5 µM; THP-1 LPS/ATP IL-1B secretion, AlphaLISA, 16 h; active compounds read low; hit rate 4.7% among 360,000; in the data active = activity change below about -50%; inconclusive = mostly about -30% to -49%
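THP-1 cells pretreated 1 hr with compounds (up to 57.5 uM final), then stimulated with LPS (250 ng/mL final) plus ATP (1.25 mM final); secreted IL-1B measured by AlphaLISA after 16 hr, decreased signal indicating inhibition.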
Six1-Eya2 inh: inhibitors of human Six1/Eya2 interaction. Q15475+O00167. AlphaScreen GST-Six1/His-Eya2 binding, biochemical; active compounds read low. activity change, % (test concentration not listed). hit rate 0.56% among 360,000. AID 651725; in the data active = activity change below about -65%; inconclusive = mostly about -30% to -63%
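AlphaScreen with GST-Six1 and His-Eya2 (5X mix: 250 nM and 500 nM), glutathione donor and nickel acceptor beads; buffer 50 mM Tris pH 8.0, 300 mM NaCl, 1 mM TCEP; 1 h at 37 C in the dark.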
CtBP-E1A blk: inhibitors of CtBP/E1A interaction. AlphaScreen GST-E1A/His-CtBP binding, 1536-well; active compounds read low. activity change, % (no concentration beside the values). hit rate 0.49% among 340,000. AID 651724; in the data active = activity change below about -65%; inconclusive = mostly about -30% to -63%
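Steps: dispense buffer (Tris pH 8.0, NaCl 300 mM, TCEP 1 mM, BSA, Tween 20); add 5X protein mix (GST-E1A, His-CtBP, 125 nM each); pin 23 nL compound; 2 h at 37 °C, dark; add 5X beads (50 ug/mL); 1 h; read.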
TDP1 inh: TDP1 (human) enzyme inhibition. Q9NUW8. recombinant TDP1, AlphaScreen DNA substrate cleavage. Potency, µM (top dose mostly 130 µM), without a hit: at the top dose activity change, negative = inhibition, actives largely listed as inhibitors. hit rate 0.28% among 350,000. AID 485290; also: potency is read from the fitted curve at half-maximal effect; nearly all actives have a fitted effect of over 40% in size
Target sequence (Q9NUW8 whole entry, looked up): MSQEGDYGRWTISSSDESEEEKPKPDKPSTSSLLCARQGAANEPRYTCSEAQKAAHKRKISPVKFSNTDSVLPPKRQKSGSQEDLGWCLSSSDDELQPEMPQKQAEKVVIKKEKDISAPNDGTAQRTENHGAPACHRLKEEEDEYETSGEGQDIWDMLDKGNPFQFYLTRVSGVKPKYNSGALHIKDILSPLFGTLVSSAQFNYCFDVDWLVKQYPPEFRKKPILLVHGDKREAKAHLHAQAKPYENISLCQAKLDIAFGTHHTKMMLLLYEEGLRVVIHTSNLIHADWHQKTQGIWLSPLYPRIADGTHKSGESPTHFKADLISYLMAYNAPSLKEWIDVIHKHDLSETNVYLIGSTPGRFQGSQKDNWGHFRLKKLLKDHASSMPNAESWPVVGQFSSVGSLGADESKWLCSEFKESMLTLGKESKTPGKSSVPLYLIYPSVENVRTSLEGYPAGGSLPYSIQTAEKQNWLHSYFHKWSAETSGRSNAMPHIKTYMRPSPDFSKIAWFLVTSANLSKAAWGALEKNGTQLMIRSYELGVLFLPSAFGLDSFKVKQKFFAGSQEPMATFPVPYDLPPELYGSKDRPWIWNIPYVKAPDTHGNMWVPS
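Here, a 5' biotin and 3' phosphotyrosine-FITC DNA oligonucleotide reports Tdp1 activity: intact substrate bridges AlphaScreen beads, while cleavage leaves a 3' phosphate and drops signal. All incubations at room temperature.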
The depositor's hits bear a star; u = inconclusive; x = no result given; [ ] = remark or other dose. Shown are actives, neighbours in structure and some others; about 18% of the full set was active somewhere. Unless noted, calls follow the shape of the dose curve; as a rule, active = well fitted curve in the direction sought with a large enough effect; inconclusive = small, poorly fitted or top-dose-only effect, or another doubt; inactive = no such curve, though single readings can be large; an effect the other way counts as inactive or inconclusive. % is scaled to controls: 0 for no effect and ±100 for the full control effect.

SMILES	TDP1 cell noCPT	DT40 TDP1 CPT	IL-1B inflam inh	Six1-Eya2 inh	CtBP-E1A blk	TDP1 inh
Cc1ccnc(NC(=O)c2ccc(S(=O)(=O)NCc3ccco3)cc2)c1	u	21µM*	-1	-3	-1	-12%[0.505 µM]
COc1ccc2c(c1)C1NC(=S)NC(C)(O2)C1C(=O)Nc1ccc(C)cc1C (stereo unspecified)	u	-4%	-56*	-1	-2	3%
CC1CCN(C(=O)CSc2c(C(C)C)cnc3c2c(=O)n(C)c(=O)n3C)CC1	16µM*	26µM*	x	x	x	3%
COc1ccc(CC2(CO)CCN(Cc3cccc4nccnc34)CC2)cc1	-28%	2%	-14	1	2	-8%
COc1ccc(C2Oc3cc(OC)cc(OC)c3CC2O)cc1 (stereo unspecified)	16µM*	u	x	x	x	13%[56.1 µM]
CC(=O)Nc1cccc(-c2ccnc3c2CC(C(=O)NCCC(F)(F)F)O3)c1 (stereo unspecified)	23µM*	u	35	0	1	x
Cc1onc(-c2c(Cl)cccc2Cl)c1C(=O)O/N=C(\C#N)c1ccccc1	-20%	-7%	-13	-10	-1	-5%
CNC(=O)C12CC3CC(C1)CC(c1ccc(C)cc1)(C3)C2	-24%	-11%	4	3	-8	x
O=C(NCC1CCCO1)C(c1ccncc1)N(Cc1cccs1)C(=O)CN1C(=O)c2ccccc2S1(=O)=O (stereo unspecified)	0%	9%	20	7	22	0%
CCOC(=O)c1c(NC(=O)COC(=O)c2cccc([N+](=O)[O-])c2)sc(C(=O)N(C)C)c1C	-1%	-4%	-4	0	1	x
Cc1ccccc1Cc1c(C)nc2nc(SCC(=O)NCCCN3CCCC3)nn2c1C	-4%	-14%	-21	-14	-5	0%
CCOC(=O)CC1=C(C#N)C(c2cccnc2)C(C(=O)OCC)=C(N)O1 (stereo unspecified)	u	-19%	21	-6	-1	0%
Cc1nc(-c2ccc(Cl)cc2)sc1CCNC(=O)c1cccs1	u	u	x	x	x	1%
COC(=O)c1ccccc1NC(=O)c1ccccc1SC	-19%	-7%	41	7	3	x
CC1CCCCC1N=CC1=C(O)CC(C)(C)CC1=O (stereo unspecified)	-5%	-29%	15	5	9	4%
CCn1c(SC)nc2cc(S(=O)(=O)N3CCCCC3)ccc21	-25%	1.6µM*	-12	-15	-19	0%
Cc1ccc(OCC(=O)Nc2cccc(S(=O)(=O)N3CCCCCC3)c2)c([N+](=O)[O-])n1	16µM*	u	-4	-8	x	-5%
COc1ccc(CCN2CC(C(=O)N3CCC(OC)CC3)CCC2=O)cc1 (stereo unspecified)	-2%	4%	-16	2	14	5%
CCCN(Cc1cc2cc(OC)ccc2[nH]c1=O)C(=O)c1ccco1	16µM*	29µM*	4	8	-7	x
Cc1noc(C)c1CCC(=O)NC1CCCN(Cc2ccc(CC(C)C)cc2)C1 (stereo unspecified)	15µM*	18µM*	-21	2	2	4%
Cc1ccc(CN2C(=O)C[C@@H](NS(=O)(=O)c3ccc4ccccc4c3)C/C=C\C2c2ccc(C)cc2)cc1 (stereo partly specified)	x	x	x	x	x	9%
COc1ccc(C2CC(c3cccs3)=NN2C(=O)CCl)cc1OC (stereo unspecified)	3.3µM*	2.6µM*	-103*	-2	-12	7%
Cc1cc(Cl)ccc1OC(C)C(=O)N1CCCN(C(=O)C(C)Oc2ccc(Cl)cc2C)CC1 (stereo unspecified)	21µM*	21µM*	-65*	-8	-9	0%
Cc1[nH]n(C(N)=S)c(=O)c1N=Nc1ccc([N+](=O)[O-])cc1Cl	2.9µM*	u	21	-30	8	x
O=C(COC(=O)Cc1c[nH]c2ccccc12)Nc1ccc(Cl)cc1	-3%	12%	-4	4	5	x
SMILES	TDP1 cell noCPT	DT40 TDP1 CPT	IL-1B inflam inh	Six1-Eya2 inh	CtBP-E1A blk	TDP1 inh
Cc1ccc(S(=O)(=O)N2CCCN(S(=O)(=O)c3ccc4ccccc4c3)CC2)cc1	u	8.2µM*	-16	3	10	2%
CC1(C)Cc2ccccc2-c2nnc(-c3ccco3)n21	-13%	-16%	-7	0	4	-11%
C/C(=N/NC(=O)CNc1ccc(C)cc1)c1ccc(Br)s1	18µM*	18µM*	-1	-3	-3	7%
CCCCCCN1C[C@@H](n2cc(COC(=O)c3ccccc3)nn2)[C@H](O)C[C@@H]1c1ccccc1	u	u	25	8	-10	x
COc1ccc(NC(=O)CCCc2nnc3n(C(C)C)c(=O)c4sccc4n23)cc1Cl	23µM*	13µM*	x	x	x	3%
O=C(C[C@@H]1C/C=C/CC[C@@H](Cc2ccc(F)cc2)C(=O)O[C@@H](c2ccccc2)CNC1=O)NCCO	18µM*	u	-6	1	x	-1%
O=C(NC1CCN(Cc2ccccc2)CC1)c1c(Cl)cccc1Cl	-1%	4%	-14	2	-1	x
CC(=O)c1cccc(S(=O)(=O)N2CCC(C(=O)OC3CCOC3=O)CC2)c1 (stereo unspecified)	15%	-7%	22	-2	2	-15%[56.1 µM]
O=C1CC(c2ccc(F)cc2)Cc2nc(N3CCOCC3)ncc21 (stereo unspecified)	u	-21%	-5	-14	-1	8%
O=C(Cn1c(C(=O)N2CCN(C3CCCC3)CC2)cc2sccc21)c1ccccc1	u	18µM*	-14	-14	-5	5%
CC(C)c1ccc(C2N3CC4(C)CN2CC(c2ccccc2)(C3)C4=O)cc1 (stereo unspecified)	18µM*	u	x	x	x	0%
O=C(NC(c1ccc(F)cc1)c1ccc2ccccc2n1)C1CCN(CCOc2ccc(Cl)cc2Cl)CC1 (stereo unspecified)	u	16µM*	u	-7	-18	x
COCCn1nnnc1C(c1ccccc1)N1CCN(c2ccccc2)CC1 (stereo unspecified)	-5%	-2%	u	-1	1	2%
CCn1c2ccccc2c2cc(NC(=O)CSc3nnc(-c4ccc(OC)cc4)n3N)ccc21	u	u	-11	2	-2	0%
COc1ccc(NC(=O)Cn2nnc3ccccc32)c([N+](=O)[O-])c1	u	u	-22	-2	0	0%
CCCCc1ccc(NC(=O)COC(=O)c2ccccc2OCC(=O)Nc2ccc(Br)cc2)cc1	u	11µM*	x	x	x	x
